Source: PubChem BioAssay AID932 (The Scripps Research Institute Molecular Screening Center, 2007)
The whole screen tested about 200,000 compounds, of which about 5,100 (2.5%) were called active.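 The calls were made as follows: active = activation above the screen-wide mean activation plus 3 SD (cut at about 130% in these data); inactive = the rest.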 This excerpt belongs to a sample that is enriched for actives.

assay: potentiators of IFN-gamma driven STAT1 reporter – cell-based, HTS, luciferase reporter, primary screen (AID 932); conditions: NIH 3T3 STAT1-luciferase reporter, luminescence, at 5.5 µM, active compounds read high, 100% = IFN-gamma alone, no compound;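 also: raw ratio to IFN-gamma control signal so 100% means no change and 0% no light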

Structure (SMILES)	activation (% of control)
CCC(=O)NC(=S)Nc1ccc(NC(=O)c2ccco2)c(Cl)c1	109% (inactive)
O=C(OCc1ccccc1F)c1ccc2c(c1)OCCO2	139% (active)
Cc1cc(C)n(-c2nnc(N3CCN(c4ccccc4)CC3)nn2)n1	104% (inactive)
O=c1c2ccccc2nc(N/N=C/c2ccccc2)n1O	113% (inactive)
COc1ccc(OCC(=O)NNC(=O)c2cccc(C)c2)cc1	103% (inactive)
COc1cc(/C=N/n2c(C)n[nH]c2=S)ccc1OCc1ccccc1	144% (active)
COc1ccc(-n2nnnc2-c2nc3ccccc3s2)cc1	166% (active)
CCc1nc(Nc2ccc3nccnc3c2)c2oc3ccccc3c2n1	98.2% (inactive)
Cc1ccc(NC(=S)Nc2ncccc2C)c(C)c1	134% (active)
CN(C)CCCN1C(=O)CSC1c1ccc([N+](=O)[O-])cc1 (configuration not stated)	95% (inactive)
O=C(Nc1cccc(-c2nc3ncccc3o2)c1)c1ccco1	98.8% (inactive)
Cc1ccc(S(=O)(=O)NCCN2CCOCC2)cc1C	96.1% (inactive)
O=C(NCCN1C(=O)S/C(=C\c2cccnc2)C1=O)c1cccc(OC(F)F)c1	101% (inactive)
Cc1ccc(S(=O)(=O)N2CCOCC2)cc1C(=O)NC(=S)N(Cc1ccccc1)C(C)C	102% (inactive)
COc1cccc(C(=O)Nc2cc3c(cc2Br)OCCCO3)c1	141% (active)
O=C1N=C(N2CCOCC2)S/C1=C\C=C/c1ccccc1	141% (active)
O=C(Nn1c(SCc2ccc([N+](=O)[O-])cc2)nc2ccccc2c1=O)c1ccc(F)cc1	150% (active)
COc1ccc(C(=O)Nc2nc(-c3ccc(S(=O)(=O)N4CCOCC4)cc3)cs2)cc1	85.1% (inactive)
O=C(Nc1ccc(Cl)cc1)c1ccsn1	145% (active)
O=C(Nc1ccc(Sc2ccc(Br)cc2)cc1)c1ccco1	93.9% (inactive)
O=C(c1cnn2ccccc12)N1CCc2ccccc21	136% (active)
C=CCNC(=O)/C=C/c1ccc(C(C)C)cc1	120% (inactive)
O=C(Nc1ccc2c(c1)C(=O)OC2)Nc1cccc2ccccc12	93.7% (inactive)
CCOC(=O)/C(=N\Nc1ccccc1[N+](=O)[O-])c1csc(Nc2ccccc2)n1	102% (inactive)
O=C(/C=C/c1cccs1)NCc1cccnc1	101% (inactive)
CSc1ccc(C#N)cc1NC(=O)c1cccc(Cl)c1	106% (inactive)

Structure (SMILES)	activation (% of control)
COc1ccc(N=C2SC(C(=O)Nc3ccc(F)cc3)CC(=O)N2C)cc1 (configuration not stated)	88.3% (inactive)
Cc1c(NC(=O)Nc2ccccc2)cccc1[N+](=O)[O-]	83.6% (inactive)
CCS(=O)(=O)Nc1cccc(-c2cc(-c3ccccc3)c3cc(C)ccc3n2)c1	96.5% (inactive)
CCOc1cc(/C=C(/C#N)c2ccc(Cl)cc2)cc(Cl)c1OCC(=O)O	56.1% (inactive)
CC(=O)Nc1ccc(NC(=O)COc2ncnc3ccccc23)cc1	93.2% (inactive)
O=C(CCS(=O)(=O)c1cccc2nsnc12)N1CCN(c2ccccc2F)CC1	106% (inactive)
COc1ccc(/C=N/NC(=O)CNC(=O)c2ccc(S(=O)(=O)N3CCCC3)cc2)c(OC)c1	99.5% (inactive)
COc1ccc(-n2nc(C(=O)NCC(=O)Nc3cccc(C)n3)c3ccccc3c2=O)cc1	99.9% (inactive)
COc1ccc(/C(N)=N/OC(=O)CCCc2ccccc2)cc1	108% (inactive)
Cc1c(/C=N/N2C(=O)C3C4C=CC(C4)C3C2=O)c2ccccc2n1C (configuration not stated)	90.4% (inactive)
COC(=O)c1ccc(NCC(=O)N2CCCCCC2)cc1	114% (inactive)
COc1ccc(NC(=S)N2N=CCC2c2ccccc2)cc1 (configuration not stated)	135% (active)
COc1ccc(-c2noc(-c3ccc(C)cc3)n2)cc1	133% (active)
CCCc1nnc(NC(=O)c2cccs2)s1	115% (inactive)
O=[N+]([O-])c1cccc(Nc2c3ccccc3nc3ccccc23)c1	98% (inactive)
COc1ccc(NC(=O)/C(Cl)=C(/Cl)S(=O)Cc2ccc(C)cc2)cn1 (configuration not stated)	222% (active)
O=C1CC(c2ccccc2)=NN1c1ccc([N+](=O)[O-])cc1	104% (inactive)
CC(=O)OC(C(=O)NC1CCCCC1)c1ccccc1 (configuration not stated)	95.8% (inactive)
C#CCOCCOCCOCCNc1nc(N2CCN(C(=O)C(Cc3ccc(O)cc3)n3cc(C(N)CC(C)C)nn3)CC2)nc(N2CCN(C(=O)C(Cc3ccc(O)cc3)n3cc(C(N)C(C)CC)nn3)CC2)n1 (configuration not stated)	109% (inactive)
Cc1nc2cc(NC(=O)NCc3ccccc3)ccc2o1	111% (inactive)
Cc1nc2ccccn2c1C(=O)NN=C1CCN(C)CC1	96.3% (inactive)
COc1ccc(C(=O)/C=C/Nc2ccccn2)cc1	23.6% (inactive)
Cc1cccc(NC(=O)Nc2ccc3c(c2)OCO3)n1	168% (active)
CCn1c(CSCc2c(Cl)cccc2Cl)n[nH]c1=S	98.8% (inactive)
Cc1ccc(NC(=O)OCc2cncs2)cc1	118% (inactive)
COc1ccc(NC(=O)Nc2ccc3nc(C)c(C)nc3c2)cc1	103% (inactive)

Structure (SMILES)	activation (% of control)
O=C(COC(=O)c1ccc2c(c1)OCCO2)NCc1ccccc1	101% (inactive)
O=S(=O)(c1cccc(C(F)(F)F)c1)N1CCN(c2cnccn2)CC1	108% (inactive)
CN(C(=O)c1ccno1)c1nnc(-c2cccnc2)s1	102% (inactive)
CSCCC(=O)N1CCCC(CNC(=O)c2ccccc2Cl)C1 (configuration not stated)	96.7% (inactive)
O=C1CSC(c2ccccc2)N1c1nc(-c2ccc(Cl)cc2Cl)cs1 (configuration not stated)	102% (inactive)
CC(C)(C)C1CCc2c(sc3nc(SCC(N)=O)nc(N)c23)C1 (configuration not stated)	123% (inactive)
Cc1cc(C)c(C#N)c(N2CCC(C(N)=O)CC2)n1	98.4% (inactive)
CC(C)c1ccc(Nc2ncccc2C#N)cc1	135% (active)
CCN(CC)c1ccc(C(=O)OCC(=O)c2ccco2)cc1	149% (active)
COc1ccc2nc(Nc3nc4cc5c(cc4s3)OCCO5)sc2c1	114% (inactive)
CCN(CCn1cccn1)Cc1cn[nH]c1-c1ccc(OC)cc1F	89% (inactive)
Cc1ccc(C2=Nc3c(ccc4ccccc34)C(c3ccncc3)=NN2)cc1	37.3% (inactive)
CC(=O)c1cc(C#N)c(SCC(=O)Nc2nccs2)nc1C	108% (inactive)
CCc1ccc(NC(=O)CC2C(=O)NCCN2C(=S)Nc2ccccc2)cc1 (configuration not stated)	100% (inactive)
COC(=O)CSc1ccc2nnc(CCNS(=O)(=O)c3ccc(C)cc3)n2n1	96.4% (inactive)
O=C(/C=C/c1ccccc1)c1ccoc1	98% (inactive)
CCN(CC)C(=O)c1sc2nc(-c3ccccc3)ccc2c1N	146% (active)
CC(C)(C)NC(=O)CN1CCC(NC(=O)C23CC4CC(CC(C4)C2)C3)CC1	96.5% (inactive)
Cc1noc(C)c1S(=O)(=O)Nc1ccc(C(=O)N2CCN(c3ccc(F)cc3)CC2)cc1	98.8% (inactive)
COc1cc(C)c(Cl)cc1S(=O)(=O)n1ccnc1	92.5% (inactive)
COc1ccc(C(=O)C2CCCN(C(=O)c3cc4nc(C)cc(C)n4n3)C2)cc1F (configuration not stated)	95.3% (inactive)
Brc1cccc(-c2nnc3n2CCC3)c1	101% (inactive)
CC(=O)Cn1ncc(N2CCOCC2)c(Br)c1=O	104% (inactive)
CCNC(=O)c1ccc(OCC(=O)Nc2ccc(F)cc2)c(OC)c1	105% (inactive)
CCOC(=O)c1c(CN(C)C)n(-c2ccccc2)c2cc(Br)c(O)cc12	101% (inactive)
Cc1ccc(S(=O)(=O)Nc2nc(C)cc(N/N=C/c3ccc(O)cc3)n2)cc1	95.6% (inactive)

Structure (SMILES)	activation (% of control)
COc1ccc(OC)c2[nH]c(=O)c(CCNC(=O)C(=O)c3c[nH]c4ccccc34)cc12	95.3% (inactive)
CNc1nc(Nc2ccc(C)c(Cl)c2)nc(N)c1[N+](=O)[O-]	142% (active)
NS(=O)(=O)c1ccc(NC(=S)Nc2ccc(Br)c(Cl)c2)cc1	94.5% (inactive)
Cc1cc(C)nc(N2CCC(C(=O)Nc3ccc4c(c3)OCCO4)CC2)n1	101% (inactive)
CC(=O)c1sc(N/N=C\c2ccc(C)cc2)nc1C	166% (active)
O=c1oc2ccccc2cc1-c1cn(-c2ccccc2)c(=S)[nH]1	28.6% (inactive)
COC(=O)COc1cccc2c(=O)n(CC(=O)NCCc3ccc(OC)c(OC)c3)ccc12	100% (inactive)
O=C(Nc1cccc(O)c1)c1ccc(C(=O)c2ccccc2)o1	113% (inactive)
Cc1ccc(N=Cc2c(O)n(-c3nccs3)c(=O)c3ccccc23)c(C)c1	105% (inactive)
Nc1ccc(C(=O)NCc2ccccc2)cc1	100% (inactive)
CC(C)c1nc(CNC(=O)CC2C(=O)NCCN2Cc2ccoc2)cs1 (configuration not stated)	101% (inactive)
OCCNc1nc2ccccc2[nH]1	104% (inactive)
Cc1ccc(NC(=O)Nc2ccccc2)c(Br)c1	164% (active)
CCOc1ccc2c(c1)C(c1ccc(C)cc1)=NNC(c1ccc(C)cc1)=N2	131% (active)
CSc1ncccc1C(=O)Nc1nc2ccc(F)cc2s1	123% (inactive)
CC(=O)NCC(=O)N(Cc1ccco1)C1(C(=O)NC2CCCC2)CCCCC1	89.9% (inactive)
O=c1c(-c2ccccc2)coc2cc(O)ccc12	137% (active)
CC(=O)c1cc(C#N)c(N2CCCCC2)nc1C	95.1% (inactive)
CCOC(=O)c1oc2c(CN3CCN(CCO)CC3)c(O)c(CC)cc2c(=O)c1-c1nc2ccccc2s1	104% (inactive)
COc1ccc(-c2cc(C(=O)NCCCn3ccnc3)no2)cc1	110% (inactive)
O=C(O)c1ccc2c(c1)C(=O)N(c1ccc(/C=C/C(=O)c3ccccc3)cc1)C2=O	99.8% (inactive)
COc1ccccc1-c1nnc(NC(=O)c2ccc3ncsc3c2)o1	122% (inactive)
O=C(Cc1cccc2ccccc12)NCCC1=CCCCC1	101% (inactive)
Cc1noc(NS(=O)(=O)c2ccc(N/C=C/C(=O)c3ccccc3)cc2)c1C	113% (inactive)
